According to the supplement of paper PMC11732987, “Enantioselective OTUD7B fragment discovery through chemoproteomics screening and high-throughput optimisation” (Communications Chemistry, 2025):

Tests used:
Test in all cases: log2 ratio of Biotin-Ahx-Ub-VS probe labelling (fragment/DMSO); higher = less target engagement (more negative = stronger competition), active = hit call of the paper (q ≤ 0.05, log2 ratio ≤ -1)
Conditions in all cases: compound concentration: 200 uM; treatment time: 3 h
USP34 = USP34 (UniProt Q70CQ2)
In short: (§1)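 Labelled DUBs from HEK293T lysate were NeutrAvidin-enriched, digested with LysC and trypsin, and run by diaPASEF LC-MS/MS. Before that, each 495 µg sample in Tris/CHAPS/IGEPAL buffer with protease inhibitors was treated in triplicate with fragment at 200 µM or vehicle for 3 h, then with Biotin-Ahx-Ub-VS at 0.5 µM final for 1 h. Values are average log2 ratios of fragment over vehicle by unpaired t-test, based on global-median-normalised Spectronaut label-free quantities from proteins with ≥2 unique peptides.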

USP36 = target: T1, USP36 (UniProt Q9P275)
T1 sequence (whole entry): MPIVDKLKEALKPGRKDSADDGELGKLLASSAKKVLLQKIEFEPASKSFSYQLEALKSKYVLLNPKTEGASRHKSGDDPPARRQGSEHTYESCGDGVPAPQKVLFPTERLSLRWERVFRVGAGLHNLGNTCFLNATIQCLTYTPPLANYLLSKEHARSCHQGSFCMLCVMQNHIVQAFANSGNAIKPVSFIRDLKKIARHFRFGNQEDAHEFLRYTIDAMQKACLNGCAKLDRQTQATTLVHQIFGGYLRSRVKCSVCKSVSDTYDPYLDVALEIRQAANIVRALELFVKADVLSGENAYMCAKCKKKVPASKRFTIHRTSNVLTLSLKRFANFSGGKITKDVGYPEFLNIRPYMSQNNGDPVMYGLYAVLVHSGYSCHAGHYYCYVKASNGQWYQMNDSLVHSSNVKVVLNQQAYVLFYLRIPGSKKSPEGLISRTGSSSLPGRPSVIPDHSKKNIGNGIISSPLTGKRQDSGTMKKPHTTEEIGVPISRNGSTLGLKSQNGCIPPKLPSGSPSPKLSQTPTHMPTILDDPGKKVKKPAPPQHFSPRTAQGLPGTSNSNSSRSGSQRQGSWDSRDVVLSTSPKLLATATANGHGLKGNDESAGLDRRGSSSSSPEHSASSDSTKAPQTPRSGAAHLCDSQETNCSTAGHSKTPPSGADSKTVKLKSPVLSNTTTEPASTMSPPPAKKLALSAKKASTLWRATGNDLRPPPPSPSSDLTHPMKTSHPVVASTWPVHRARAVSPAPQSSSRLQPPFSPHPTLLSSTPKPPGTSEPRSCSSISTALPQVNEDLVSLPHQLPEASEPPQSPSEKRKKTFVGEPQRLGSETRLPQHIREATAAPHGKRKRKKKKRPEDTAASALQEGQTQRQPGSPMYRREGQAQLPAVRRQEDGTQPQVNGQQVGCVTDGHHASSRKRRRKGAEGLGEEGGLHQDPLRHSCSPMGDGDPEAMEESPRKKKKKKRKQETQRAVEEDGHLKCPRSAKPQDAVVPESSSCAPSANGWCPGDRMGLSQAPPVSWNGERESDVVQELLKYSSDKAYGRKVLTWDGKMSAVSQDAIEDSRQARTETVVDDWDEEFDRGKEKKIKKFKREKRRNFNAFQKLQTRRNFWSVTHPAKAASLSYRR
In short: as §1

USP38 = target: T2, USP38 (UniProt Q8NB14)
T2 sequence (whole entry): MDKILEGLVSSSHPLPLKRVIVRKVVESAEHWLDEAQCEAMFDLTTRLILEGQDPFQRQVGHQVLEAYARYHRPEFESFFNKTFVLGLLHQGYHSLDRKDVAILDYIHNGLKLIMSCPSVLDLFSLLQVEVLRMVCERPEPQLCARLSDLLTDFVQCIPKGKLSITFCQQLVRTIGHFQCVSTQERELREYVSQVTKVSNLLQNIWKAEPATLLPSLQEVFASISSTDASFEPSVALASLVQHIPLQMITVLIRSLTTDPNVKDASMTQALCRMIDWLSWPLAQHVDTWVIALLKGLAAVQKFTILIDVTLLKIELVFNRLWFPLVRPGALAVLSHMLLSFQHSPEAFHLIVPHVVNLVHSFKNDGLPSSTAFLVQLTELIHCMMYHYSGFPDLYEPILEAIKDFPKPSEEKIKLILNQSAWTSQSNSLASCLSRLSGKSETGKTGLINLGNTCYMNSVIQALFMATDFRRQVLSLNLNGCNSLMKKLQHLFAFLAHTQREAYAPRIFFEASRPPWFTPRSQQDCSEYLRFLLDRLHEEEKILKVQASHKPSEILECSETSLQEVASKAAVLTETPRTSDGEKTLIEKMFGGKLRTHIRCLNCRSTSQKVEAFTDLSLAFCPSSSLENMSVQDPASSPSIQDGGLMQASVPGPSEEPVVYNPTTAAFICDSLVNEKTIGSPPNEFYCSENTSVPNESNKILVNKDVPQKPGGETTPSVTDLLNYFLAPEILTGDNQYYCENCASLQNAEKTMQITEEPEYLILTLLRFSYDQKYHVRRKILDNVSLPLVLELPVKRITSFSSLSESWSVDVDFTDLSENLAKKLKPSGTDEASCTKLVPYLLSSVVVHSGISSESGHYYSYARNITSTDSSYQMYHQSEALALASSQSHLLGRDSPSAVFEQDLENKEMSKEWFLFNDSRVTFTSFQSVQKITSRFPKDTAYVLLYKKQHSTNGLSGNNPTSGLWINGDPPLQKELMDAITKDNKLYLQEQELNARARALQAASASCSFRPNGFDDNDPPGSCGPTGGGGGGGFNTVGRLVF
In short: as §1

USP39 = target: T3, USP39 (UniProt Q53GS9)
T3 sequence (whole entry): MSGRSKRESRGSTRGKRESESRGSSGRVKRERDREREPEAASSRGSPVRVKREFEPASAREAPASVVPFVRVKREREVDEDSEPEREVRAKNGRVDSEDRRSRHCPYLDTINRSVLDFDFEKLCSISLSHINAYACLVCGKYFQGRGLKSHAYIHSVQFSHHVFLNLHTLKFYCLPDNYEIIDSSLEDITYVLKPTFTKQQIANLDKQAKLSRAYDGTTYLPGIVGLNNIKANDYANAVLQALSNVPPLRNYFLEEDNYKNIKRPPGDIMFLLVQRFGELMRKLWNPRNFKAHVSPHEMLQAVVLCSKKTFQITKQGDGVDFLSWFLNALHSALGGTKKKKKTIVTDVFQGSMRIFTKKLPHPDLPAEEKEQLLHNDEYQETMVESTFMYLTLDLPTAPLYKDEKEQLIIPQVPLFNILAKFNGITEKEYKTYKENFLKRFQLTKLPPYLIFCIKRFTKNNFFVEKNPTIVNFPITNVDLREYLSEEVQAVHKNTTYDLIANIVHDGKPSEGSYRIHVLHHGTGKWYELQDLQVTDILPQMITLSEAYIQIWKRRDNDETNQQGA
In short: as §1

USP4 = target: T4, USP4 (UniProt Q13107)
T4 sequence (whole entry): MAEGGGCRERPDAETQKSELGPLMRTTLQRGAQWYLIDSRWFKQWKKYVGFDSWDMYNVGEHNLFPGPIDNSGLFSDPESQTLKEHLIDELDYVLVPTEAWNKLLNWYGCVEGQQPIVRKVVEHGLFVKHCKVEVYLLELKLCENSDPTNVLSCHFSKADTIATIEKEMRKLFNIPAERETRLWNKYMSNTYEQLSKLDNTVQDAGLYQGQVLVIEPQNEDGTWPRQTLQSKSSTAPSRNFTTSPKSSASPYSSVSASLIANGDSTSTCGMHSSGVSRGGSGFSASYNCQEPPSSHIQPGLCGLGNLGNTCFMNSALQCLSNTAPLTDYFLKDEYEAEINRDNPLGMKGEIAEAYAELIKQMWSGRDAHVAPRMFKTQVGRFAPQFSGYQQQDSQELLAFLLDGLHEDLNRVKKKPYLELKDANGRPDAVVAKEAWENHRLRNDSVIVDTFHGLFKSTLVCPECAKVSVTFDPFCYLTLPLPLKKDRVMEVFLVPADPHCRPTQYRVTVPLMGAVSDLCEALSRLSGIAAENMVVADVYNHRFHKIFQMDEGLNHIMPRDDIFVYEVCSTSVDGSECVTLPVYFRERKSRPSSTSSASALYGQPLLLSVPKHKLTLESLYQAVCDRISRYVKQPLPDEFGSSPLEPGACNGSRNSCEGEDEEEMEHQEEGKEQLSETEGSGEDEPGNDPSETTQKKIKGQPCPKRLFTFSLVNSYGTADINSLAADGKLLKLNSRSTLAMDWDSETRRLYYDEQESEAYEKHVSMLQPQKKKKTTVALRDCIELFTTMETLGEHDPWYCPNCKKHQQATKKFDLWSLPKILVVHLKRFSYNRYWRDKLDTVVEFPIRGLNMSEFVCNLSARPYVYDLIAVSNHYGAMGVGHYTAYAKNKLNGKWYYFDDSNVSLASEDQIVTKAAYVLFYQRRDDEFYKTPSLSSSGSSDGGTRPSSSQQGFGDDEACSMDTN
In short: as §1

Measured: log2 ratio of Biotin-Ahx-Ub-VS probe labelling

USP34, sequence (Q70CQ2 whole entry, the tested form may be a part): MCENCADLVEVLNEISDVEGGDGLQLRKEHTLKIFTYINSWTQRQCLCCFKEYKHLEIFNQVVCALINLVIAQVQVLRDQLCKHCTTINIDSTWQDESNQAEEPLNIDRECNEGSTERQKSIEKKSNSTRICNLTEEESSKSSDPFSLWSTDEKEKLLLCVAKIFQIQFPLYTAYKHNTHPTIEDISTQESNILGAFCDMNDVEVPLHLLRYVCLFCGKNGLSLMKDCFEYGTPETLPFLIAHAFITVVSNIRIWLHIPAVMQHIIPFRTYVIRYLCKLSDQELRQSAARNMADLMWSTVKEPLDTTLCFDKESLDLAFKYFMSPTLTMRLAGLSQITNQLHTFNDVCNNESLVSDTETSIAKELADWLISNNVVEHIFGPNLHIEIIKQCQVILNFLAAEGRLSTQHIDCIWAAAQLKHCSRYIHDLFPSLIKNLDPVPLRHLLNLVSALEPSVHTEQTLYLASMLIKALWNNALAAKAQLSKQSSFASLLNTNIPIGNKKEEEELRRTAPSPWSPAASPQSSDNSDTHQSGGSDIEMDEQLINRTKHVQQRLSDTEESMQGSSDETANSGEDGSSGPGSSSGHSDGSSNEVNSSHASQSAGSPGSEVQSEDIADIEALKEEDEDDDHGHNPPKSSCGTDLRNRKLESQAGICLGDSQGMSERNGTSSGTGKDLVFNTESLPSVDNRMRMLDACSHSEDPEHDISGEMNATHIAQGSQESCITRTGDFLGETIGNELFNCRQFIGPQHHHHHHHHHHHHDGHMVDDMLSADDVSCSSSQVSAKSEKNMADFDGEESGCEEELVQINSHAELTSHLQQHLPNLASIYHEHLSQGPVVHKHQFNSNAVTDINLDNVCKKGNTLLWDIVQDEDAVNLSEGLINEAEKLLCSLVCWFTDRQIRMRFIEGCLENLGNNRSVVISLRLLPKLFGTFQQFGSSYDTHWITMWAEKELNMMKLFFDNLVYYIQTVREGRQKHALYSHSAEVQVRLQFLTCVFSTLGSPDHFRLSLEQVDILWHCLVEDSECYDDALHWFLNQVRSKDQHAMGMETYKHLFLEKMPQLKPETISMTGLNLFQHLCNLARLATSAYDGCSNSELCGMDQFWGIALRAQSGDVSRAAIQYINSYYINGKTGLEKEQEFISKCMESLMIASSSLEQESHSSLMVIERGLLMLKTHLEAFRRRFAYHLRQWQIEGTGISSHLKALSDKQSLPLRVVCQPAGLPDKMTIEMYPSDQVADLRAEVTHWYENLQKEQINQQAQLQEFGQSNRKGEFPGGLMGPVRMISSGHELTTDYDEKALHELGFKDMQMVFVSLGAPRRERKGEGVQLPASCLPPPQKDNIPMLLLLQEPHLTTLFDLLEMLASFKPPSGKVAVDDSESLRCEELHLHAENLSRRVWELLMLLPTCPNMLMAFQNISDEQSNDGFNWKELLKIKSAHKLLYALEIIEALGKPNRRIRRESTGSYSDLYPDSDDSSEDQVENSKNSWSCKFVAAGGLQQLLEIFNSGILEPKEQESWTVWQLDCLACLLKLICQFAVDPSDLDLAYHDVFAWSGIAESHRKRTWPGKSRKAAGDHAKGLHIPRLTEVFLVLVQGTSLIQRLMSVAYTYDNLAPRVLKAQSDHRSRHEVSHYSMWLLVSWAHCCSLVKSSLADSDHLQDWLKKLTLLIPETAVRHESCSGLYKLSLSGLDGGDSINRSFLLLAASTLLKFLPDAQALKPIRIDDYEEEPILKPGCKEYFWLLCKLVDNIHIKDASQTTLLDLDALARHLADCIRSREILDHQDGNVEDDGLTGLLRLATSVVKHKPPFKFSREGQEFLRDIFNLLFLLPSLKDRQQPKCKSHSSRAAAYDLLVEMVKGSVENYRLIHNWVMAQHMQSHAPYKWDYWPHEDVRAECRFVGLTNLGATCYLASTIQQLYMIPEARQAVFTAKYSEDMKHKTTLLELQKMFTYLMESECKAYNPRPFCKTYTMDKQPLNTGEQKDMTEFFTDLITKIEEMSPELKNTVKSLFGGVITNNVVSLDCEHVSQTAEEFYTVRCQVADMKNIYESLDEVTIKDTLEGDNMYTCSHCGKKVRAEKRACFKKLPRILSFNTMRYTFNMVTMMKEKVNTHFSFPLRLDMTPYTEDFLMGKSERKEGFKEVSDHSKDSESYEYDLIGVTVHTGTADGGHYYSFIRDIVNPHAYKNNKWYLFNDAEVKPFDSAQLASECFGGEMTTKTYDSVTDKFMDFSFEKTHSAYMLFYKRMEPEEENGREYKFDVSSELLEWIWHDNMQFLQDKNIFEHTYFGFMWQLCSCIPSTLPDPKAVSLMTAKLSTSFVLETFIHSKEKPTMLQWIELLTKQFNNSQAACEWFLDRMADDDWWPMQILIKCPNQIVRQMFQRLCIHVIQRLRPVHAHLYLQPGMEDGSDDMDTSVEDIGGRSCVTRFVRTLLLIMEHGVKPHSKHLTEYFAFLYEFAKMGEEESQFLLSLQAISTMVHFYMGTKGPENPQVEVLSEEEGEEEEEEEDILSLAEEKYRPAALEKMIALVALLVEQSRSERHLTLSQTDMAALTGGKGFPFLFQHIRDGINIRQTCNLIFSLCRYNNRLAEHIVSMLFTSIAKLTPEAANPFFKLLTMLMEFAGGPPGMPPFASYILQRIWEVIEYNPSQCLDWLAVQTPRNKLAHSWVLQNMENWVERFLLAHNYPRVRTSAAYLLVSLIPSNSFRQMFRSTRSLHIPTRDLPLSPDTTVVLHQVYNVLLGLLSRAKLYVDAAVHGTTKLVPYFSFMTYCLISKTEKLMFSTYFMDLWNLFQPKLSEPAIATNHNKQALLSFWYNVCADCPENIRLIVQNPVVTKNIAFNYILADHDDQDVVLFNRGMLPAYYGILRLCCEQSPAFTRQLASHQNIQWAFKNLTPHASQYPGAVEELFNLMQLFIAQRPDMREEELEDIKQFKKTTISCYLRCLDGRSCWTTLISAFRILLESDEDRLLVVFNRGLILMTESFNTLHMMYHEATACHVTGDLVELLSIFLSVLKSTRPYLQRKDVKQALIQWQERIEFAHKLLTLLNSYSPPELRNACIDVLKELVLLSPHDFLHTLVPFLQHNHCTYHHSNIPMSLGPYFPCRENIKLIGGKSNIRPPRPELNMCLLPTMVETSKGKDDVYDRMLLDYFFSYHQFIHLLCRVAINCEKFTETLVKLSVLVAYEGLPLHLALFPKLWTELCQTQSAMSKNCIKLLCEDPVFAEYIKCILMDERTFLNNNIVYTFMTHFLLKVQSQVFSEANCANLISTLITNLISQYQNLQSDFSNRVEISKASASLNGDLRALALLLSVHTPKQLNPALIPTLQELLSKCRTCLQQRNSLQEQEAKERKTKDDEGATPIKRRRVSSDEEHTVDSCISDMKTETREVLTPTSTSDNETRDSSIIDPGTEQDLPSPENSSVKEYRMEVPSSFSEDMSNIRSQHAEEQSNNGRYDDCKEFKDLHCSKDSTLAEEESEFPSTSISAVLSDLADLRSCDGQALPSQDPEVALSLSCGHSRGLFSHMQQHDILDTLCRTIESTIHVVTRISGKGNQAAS

Cl.O=C(CCl)NCc1ccnc(Oc2ccccc2F)c1
inactive: USP34 -0.267 | USP36 0.0203 | USP38 -0.00457 | USP39 0.295 | USP4 -0.0201
